Results on 19 compounds are retold here after PubChem BioAssay (EPA / NIEHS).

Several values for one entry are separate records, joined by “and”; a condition that tells them apart may be missing. Equal values may be shown once. Results filed as inconclusive are left out. Some compounds were tested as several samples or in several runs, with calls that do not always agree. Activity calls are given as the source filed them. The calls were made as follows, unless noted: active = hit-call score of the fitted dose curve at least 0.9, where 1 is the maximum; inactive = score below 0.9.

Experiment [1] has as its target Glucocorticoid receptor (Homo sapiens) (UniProt P04150). Description: ATG_GR_TRANS: Attagene TRANS-FACTORIAL HepG2 Assay for human Glucocorticoid Receptor (GR) (AID 2282978; active = hit-call score of the fitted dose curve at least 0.9, where 1 is the maximum;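 also: activators score as hits since higher reporter transcript over DMSO is fitted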). Conditions: HepG2 Attagene TRANS GR reporter, mRNA transcription. In outline:
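Transiently transfected HepG2 cells express chimeric NR-GAL4 proteins acting on GAL4-UAS reporter units. Compounds are applied for 24 h. mRNA induction over DMSO is measured by capillary electrophoresis.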

Read-out in experiment [2]: Collagen I, COL1A1 (gene 1277)
The experiment can be described thus: BSK_hDFCGF_CollagenI: BioMAP Diversity Plus: hDFCGF Assay for Collagen I Biomarker Activity (AID 2284250). The following applies: primary human foreskin fibroblasts. A digest of the protocol:
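ELISA read-out of Collagen I in human dermal foreskin fibroblast cultures, 24 h after dosing. Gain of signal versus DMSO vehicle defines activity.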

Read-out in experiment [3]: Interleukin-8 (IL8), CXCL8 (gene 3576)
Description: BSK_KF3CT_IL8: BioMAP Diversity Plus: KF3CT Assay for Interleukin-8 (IL8) Biomarker Activity (AID 2284254). Conditions: primary human keratinocytes with fibroblasts. In outline:
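IL-8 read-out: ELISA, 24 h post-dose, human skin primary co-culture (keratinocytes + foreskin fibroblasts). DMSO = baseline; positive-direction fit.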

The subject of experiment [4] is Thyroperoxidase (TPO), gene 54314. The experiment can be described thus: CCTE_Simmons_AUR_rTPO: CCTE's Amplex UltraRed Assay for Thyroperoxidase (TPO) Inhibition, Simmons Lab (AID 2283662; active = hit-call score of the fitted dose curve at least 0.9, where 1 is the maximum;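 also: potency for loss of signal meaning inhibition of peroxidase activity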). A digest of the protocol: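 Rat thyroid microsomes (5 ug protein) with 25 uM Amplex UltraRed and 300 uM H2O2 in 200 mM phosphate buffer, 30 min at 37C in dark; fluorescence 544/590 nm. Eight concentrations, 5 nM–87.5 uM final, 0.5% DMSO, triplicate biological replicates.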

A short description of experiment [5]: CCTE_Simmons_CellTiterGLO_HEK293T: Viability Assessment in CCTE's Assays for Thyroperoxidase (TPO) Inhibition, Simmons Lab (AID 2283665; active = hit-call score of the fitted dose curve at least 0.9, where 1 is the maximum;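 as to AC50: cells exposed to compound for 24 h before readout; actives reduce ATP signal below DMSO vehicle meaning cytotoxicity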). In outline:
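Luminescent ATP readout (CellTiter-Glo, 20 min at room temperature) after 24 hr exposure of HEK293T cells to 5 nM–87.5 uM final compound; signal loss relative to DMSO vehicle indicated cytotoxicity; dichlone titrated as positive control.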

The target in experiment [6] is Luciferin 4-monooxygenase (Photinus pyralis) (UniProt P08659). The experiment can be described thus: CCTE_Simmons_QuantiLum_inhib_2: CCTE's Firefly Luciferase Inhibition Assay, Simmons Lab (AID 2283767; active = hit-call score of the fitted dose curve at least 0.9, where 1 is the maximum;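 as to AC50: potency for inhibitors that lower luciferase luminescence relative to DMSO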). A digest of the protocol: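 Cell-free QuantiLum luciferase, 5 ng/well; compounds 5 nM–87.5 uM final, 8 conc, 0.5% DMSO; 30 min, 37C, dark. Detection reagent (150 uM D-luciferin, 147 uM dATP, CoA, DTT, pH 7.8 final) injected per well, kinetic luminescence. Triplicate biological replicates.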

Read-out in experiment [7]: Interleukin 17A (IL17A), IL17A (gene 3605)
The experiment can be described thus: BSK_BT_xIL17A: BioMAP Diversity Plus: BT Assay for Interleukin 17A (IL17A) Biomarker Activity (AID 2284229). Conditions: primary human B cells with PBMC. A digest of the protocol: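 Luminex xMAP readout of secreted IL-17A; human B cell + PBMC co-culture; 24 h post-dose; positive-direction fit vs DMSO negative control.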

Read-out in experiment [8]: Tumor necrosis factor (Homo sapiens) (UniProt P01375)
The experiment can be described thus: BSK_BT_xTNFa: BioMAP Diversity Plus: BT Assay for Tumor necrosis factor alpha (TNF-alpha) Biomarker Activity (AID 2284230). The following applies: primary human B cells with PBMC. A digest of the protocol:
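B cells with PBMC in co-culture, dosed and sampled at 24 h; secreted TNF-alpha measured by Luminex xMAP bead assay. Activity fitted in the gain direction against DMSO as negative control and baseline.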

Read-out in experiment [9]: Vascular cell adhesion molecule 1 (VCAM1), VCAM1 (gene 7412)
Description: BSK_MyoF_VCAM1: BioMAP Diversity Plus: MyoF Assay for Vascular cell adhesion molecule 1 (VCAM1) Biomarker Activity (AID 2284231). Conditions: primary human lung fibroblasts. In outline: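 MyoF system, lung fibroblasts; 24 h post-dose; VCAM-1 by ELISA; gain-of-signal fit vs DMSO baseline.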

Read-out in experiment [10]: Collagen I, COL1A1 (gene 1277)
Description: BSK_MyoF_CollagenI: BioMAP Diversity Plus: MyoF Assay for Collagen I Biomarker Activity (AID 2284238). The following applies: primary human lung fibroblasts. In outline: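 ELISA readout of Collagen I after 24 h chemical treatment of primary human lung fibroblast cultures; gain of signal scored relative to DMSO vehicle baseline.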

Read-out in experiment [11]: Collagen III, COL3A1 (gene 1281)
Description: BSK_MyoF_CollagenIII: BioMAP Diversity Plus: MyoF Assay for Collagen III Biomarker Activity (AID 2284239). The following applies: primary human lung fibroblasts. In outline: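 Lung fibroblast culture; 24 h compound exposure; collagen III by ELISA; gain-of-signal fit vs DMSO baseline.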

Read-out in experiment [12]: Actin alpha 1 (ACTA1), ACTA1 (gene 58)
The experiment can be described thus: BSK_MyoF_ACTA1: BioMAP Diversity Plus: MyoF Assay for Actin alpha 1 (ACTA1) Biomarker Activity (AID 2284244). The following applies: primary human lung fibroblasts. A digest of the protocol:
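ELISA read-out of a-SMA in primary human lung fibroblast cultures, 24 h post-dosing. Activity scored in the positive direction versus DMSO baseline.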

Read-out in experiment [13]: Interleukin 2 (IL2), IL2 (gene 3558)
Description: BSK_BT_xIL2: BioMAP Diversity Plus: BT Assay for Interleukin 2 (IL2) Biomarker Activity (AID 2284245). The following applies: primary human B cells with PBMC. In outline:
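Readout: supernatant IL-2 via Luminex xMAP after 24 h chemical dosing of a B cell/PBMC primary human co-culture. DMSO serves as negative control and baseline; increases in signal were fitted.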

Read-out in experiment [14]: Basic fibroblast growth factor (bFGF), FGF2 (gene 2247)
Description: BSK_MyoF_bFGF: BioMAP Diversity Plus: MyoF Assay for Basic fibroblast growth factor (bFGF) Biomarker Activity (AID 2284246). Conditions: primary human lung fibroblasts. A digest of the protocol:
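Primary human lung fibroblast culture, 24 h compound exposure; ELISA read-out of bFGF. Positive-direction fit vs DMSO baseline. Cytotoxicity: SRB stain (0.1% SRB, 10% TCA fixation, 560 nm) in parallel wells.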

Read-out in experiment [15]: Plasminogen activator inhibitor-1 (PAI1), SERPINE1 (gene 5054)
The experiment can be described thus: BSK_MyoF_PAI1: BioMAP Diversity Plus: MyoF Assay for Plasminogen activator inhibitor-1 (PAI1) Biomarker Activity (AID 2284256).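 As to outcome: PAI-1 protein level measured by ELISA in fibroblast cultures; PAI-1 read 24 h after compound addition.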 Conditions: primary human lung fibroblasts. In outline:
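MyoF lung fibroblasts, human primary; compound 24 h; PAI-1 ELISA; positive-direction fit vs DMSO baseline; parallel SRB total-protein staining for cytotoxicity.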

Read-out in experiment [16]: Interleukin-8 (IL8), CXCL8 (gene 3576)
Description: BSK_MyoF_IL8: BioMAP Diversity Plus: MyoF Assay for Interleukin-8 (IL8) Biomarker Activity (AID 2284261). The following applies: primary human lung fibroblasts. A digest of the protocol:
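Lung fibroblasts (human primary) → chemical exposure → 24 h → IL-8 measured by ELISA. Signal increase scored versus DMSO control.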

Experiment [17] can be described thus: BSK_MyoF_SRB: Viability Assessment in the BioMAP Diversity Plus: MyoF Assay (AID 2284267).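 Also: total protein by SRB absorbance in parallel cultures as cytotoxicity measure; cells assessed 24 h after compound addition.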 The following applies: primary human lung fibroblasts. In outline:
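Lung fibroblast cultures, 24 h post-dose; fix 10% TCA, stain 0.1% SRB, read 560 nm. Signal = total protein as cytotoxicity measure; fitted relative to DMSO negative control.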

Experiment [18] concerns the target Retinoic acid receptor RXR-alpha (Homo sapiens) (UniProt P19793). Description: OT_NURR1_NURR1RXRa_0480: Odyssey Thera (OT) 8-hour HEK293T Protein Complementation Assay for Nurr1/retinoid X receptor (RXR) (AID 2283385; active = hit-call score of the fitted dose curve at least 0.9, where 1 is the maximum). In outline: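 Read-out: fluorescence from protein-fragment complementation between Nurr1 and RXRα in human HEK293T cells, 8 h after dosing. DMSO served as negative control; increased signal counted as activity.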

The nature of experiment [19]: CCTE_Deisenroth_AIME_384WELL_CTox_Inactive: Cytotoxicity Assessment (CTOX) in CCTE's 384-well Estrogen Receptor Transactivation Assay without AIME metabolic competence (metabolism negative), Deisenroth Lab (AID 2284039; active = hit-call score of the fitted dose curve at least 0.9, where 1 is the maximum;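 also: cell viability via live-cell protease substrate cleaved to fluorescent probe; cells exposed 24 h to medium preincubated 2 h with alginate-water beads without S9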). A digest of the protocol: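 VM7Luc4E2 cells, metabolism-negative arm: test chemicals (0.002–200 uM, 10 points) pre-incubated 2 h with alginate-water microspheres, then medium transferred to cells for 24 h. Viability read as protease-substrate cleavage to fluorescent probe; loss-of-signal, bidirectional fitting.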

Experiment [20] is described as follows: CCTE_Deisenroth_AIME_384WELL_CTox_Active: Cytotoxicity Assessment (CTOX) in CCTE's 384-well Estrogen Receptor Transactivation Assay with AIME metabolic competence (metabolism positive), Deisenroth Lab (AID 2284037; active = hit-call score of the fitted dose curve at least 0.9, where 1 is the maximum;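 also: chemicals first conditioned 2 h by alginate-bound induced rat liver S9 before cells; activity means signal loss indicating cell death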). In outline:
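VM7Luc4E2 breast cells received medium pre-incubated 2 h with chemical over alginate microspheres holding induced male Sprague Dawley rat liver S9; viability read 24 h later by protease-substrate fluorescence. Loss of signal, bidirectional fit, 0.002–200 uM.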

Chain of Tumor necrosis factor (Homo sapiens) (P01375 whole entry, looked up): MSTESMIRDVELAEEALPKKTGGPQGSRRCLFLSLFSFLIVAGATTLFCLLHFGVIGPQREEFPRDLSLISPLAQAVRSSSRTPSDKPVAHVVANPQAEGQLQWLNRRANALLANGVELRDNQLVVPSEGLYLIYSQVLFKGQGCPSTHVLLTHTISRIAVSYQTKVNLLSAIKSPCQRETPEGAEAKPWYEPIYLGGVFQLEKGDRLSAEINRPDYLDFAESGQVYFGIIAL
Chain of Luciferin 4-monooxygenase (Photinus pyralis) (P08659 whole entry, looked up): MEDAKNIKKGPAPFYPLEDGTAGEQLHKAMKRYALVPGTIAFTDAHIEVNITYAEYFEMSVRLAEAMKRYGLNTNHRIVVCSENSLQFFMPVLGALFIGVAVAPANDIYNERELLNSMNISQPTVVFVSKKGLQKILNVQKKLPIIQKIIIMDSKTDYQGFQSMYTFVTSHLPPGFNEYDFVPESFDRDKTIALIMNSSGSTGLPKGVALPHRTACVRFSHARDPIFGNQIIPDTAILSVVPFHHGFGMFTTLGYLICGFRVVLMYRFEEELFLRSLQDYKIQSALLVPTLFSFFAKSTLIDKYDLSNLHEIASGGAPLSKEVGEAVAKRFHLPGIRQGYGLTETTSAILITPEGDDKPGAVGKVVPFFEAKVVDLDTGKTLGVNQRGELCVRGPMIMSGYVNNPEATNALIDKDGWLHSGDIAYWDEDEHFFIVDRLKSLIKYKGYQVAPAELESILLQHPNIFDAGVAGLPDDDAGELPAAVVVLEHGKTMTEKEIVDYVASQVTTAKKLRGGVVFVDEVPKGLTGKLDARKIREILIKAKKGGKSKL
Chain of Glucocorticoid receptor (Homo sapiens) (P04150 whole entry, looked up, the tested form may be a part): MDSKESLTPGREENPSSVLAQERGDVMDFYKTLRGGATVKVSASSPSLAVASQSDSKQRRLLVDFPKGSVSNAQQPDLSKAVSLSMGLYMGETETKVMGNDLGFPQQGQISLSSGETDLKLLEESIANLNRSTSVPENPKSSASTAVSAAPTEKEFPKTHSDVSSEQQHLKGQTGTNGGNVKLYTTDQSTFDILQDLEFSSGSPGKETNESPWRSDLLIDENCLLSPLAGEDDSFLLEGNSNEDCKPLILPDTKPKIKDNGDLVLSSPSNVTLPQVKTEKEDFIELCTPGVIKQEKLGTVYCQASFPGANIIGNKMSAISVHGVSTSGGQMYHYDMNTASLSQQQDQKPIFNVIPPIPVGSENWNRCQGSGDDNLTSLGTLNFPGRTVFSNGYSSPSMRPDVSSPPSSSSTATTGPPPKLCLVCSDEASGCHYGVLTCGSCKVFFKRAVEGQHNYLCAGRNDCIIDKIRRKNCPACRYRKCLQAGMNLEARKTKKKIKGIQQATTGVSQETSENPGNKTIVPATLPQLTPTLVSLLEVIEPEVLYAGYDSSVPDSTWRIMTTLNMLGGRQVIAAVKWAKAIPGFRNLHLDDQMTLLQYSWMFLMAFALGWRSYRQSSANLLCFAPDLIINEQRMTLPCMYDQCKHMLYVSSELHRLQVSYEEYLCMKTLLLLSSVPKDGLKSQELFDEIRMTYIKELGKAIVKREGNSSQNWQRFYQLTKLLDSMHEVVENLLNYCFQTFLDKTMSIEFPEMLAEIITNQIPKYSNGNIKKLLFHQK
Chain of Retinoic acid receptor RXR-alpha (Homo sapiens) (P19793 whole entry, looked up, the tested form may be a part): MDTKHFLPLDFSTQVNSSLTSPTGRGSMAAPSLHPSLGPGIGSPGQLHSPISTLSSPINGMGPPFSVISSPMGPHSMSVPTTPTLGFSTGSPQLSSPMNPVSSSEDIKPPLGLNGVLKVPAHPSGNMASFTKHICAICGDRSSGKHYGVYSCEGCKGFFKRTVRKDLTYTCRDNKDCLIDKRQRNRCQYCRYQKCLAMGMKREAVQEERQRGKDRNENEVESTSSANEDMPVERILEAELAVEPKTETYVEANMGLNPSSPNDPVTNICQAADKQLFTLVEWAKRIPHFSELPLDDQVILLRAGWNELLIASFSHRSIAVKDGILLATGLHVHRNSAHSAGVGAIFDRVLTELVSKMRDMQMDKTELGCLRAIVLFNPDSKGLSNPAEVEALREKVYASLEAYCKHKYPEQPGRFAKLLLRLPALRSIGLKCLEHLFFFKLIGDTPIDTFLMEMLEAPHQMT

In the case of `COc1ccc(CO)cc1`, the compound was classed as inactive in experiment [1], in [2] and in experiment [3].

As usually defined, the AC50 is the midpoint of the concentration-response curve, whichever way the signal moves. `CC(C)c1ccc(O)cc1`: the AC50 in experiment [4] is 2.24 µM (active). The call in [5] and in experiment [6] was inactive.

Consider `O=[N+]([O-])c1cc([N+](=O)[O-])c2ccccc2c1`, for which the outcome in experiment [1] was inactive.

Turning to `CC(C)COP(=O)(OCC(C)C)OCC(C)C`, the outcome in experiment [7], in experiment [8], in [9], in experiment [10], in experiment [11] and in experiment [12] was inactive. Moreover, the outcome in experiment [13], in [14], in experiment [15], in [16] and in experiment [17] was inactive.

Turning to `O=C(O)CCl`, the result in experiment [18], in experiment [5], in experiment [6] and in experiment [19] was inactive. In addition, the concentration at half-maximal activity (AC50) in experiment [4] is 18.1 µM (active).

As to `O=c1[nH]c(Cl)c(Cl)cc1Cl`, the outcome in [7], in [8], in [9], in experiment [10], in experiment [11] and in experiment [12] was inactive. Also, the outcome in [13], in experiment [14], in experiment [15], in experiment [16] and in experiment [17] was inactive.

Regarding `C[N+](=O)[O-]`, the call in [1] was inactive.

Take `CC(=O)/C=C/c1ccccc1`: the AC50 in experiment [7], in experiment [8] and in experiment [13] was 20 µM (active) in each case. Besides, the outcome in experiment [9], in experiment [10], in experiment [11], in experiment [12], in experiment [14] and in experiment [15] was inactive. Also, the outcome in experiment [16] and in experiment [17] was inactive.

Consider `O=C1C=CC(=O)C=C1`, for which the AC50 in experiment [7] was 13.6 µM (active) and 20 µM (active); in experiment [8], 24 µM (active) and 33.1 µM (active); in experiment [9], 34 µM (active) and 29.6 µM (active); in [10], 31.8 µM (active) and 25.3 µM (active); in experiment [11] it was 32.2 µM (active) and 20 µM (active); in [12], 30.9 µM (active) and 20 µM (active). The AC50 in experiment [13] is 26.3 µM (active) and 32 µM (active); in experiment [14] it was 34.7 µM (active) and 30.6 µM (active); in [15], 36.9 µM (active) and 26.8 µM (active); in experiment [16] it was 9.01 µM (active) and 4.78 µM (active); in experiment [17], 30.6 µM (active) and 29 µM (active).

For `CCCCOP(=O)(O)OCCCC`, in experiment [1], the outcome was inactive.

Regarding `C=CCN(CC=C)C(=O)C(Cl)Cl`, the compound was classed as inactive in experiment [20], in experiment [19], in [7], in experiment [8], in experiment [9] and in experiment [10]. Further, the outcome in experiment [11], in experiment [12], in [13], in experiment [14], in [15] and in [16] was inactive. In addition, the outcome in experiment [17] was inactive.

For the compound `CCOP(=O)(OCC)OCC`, the outcome in experiment [1] and in [18] was inactive.

Take `CCCCCCCCCCCCCCCC[N+](C)(C)C`: the concentration at half-maximal activity (AC50) was 51.5 µM (active) in experiment [4], 10.2 µM (active) in experiment [5], 92.4 µM (active) in experiment [6] and 100 µM (active) in experiment [19]. In addition, the outcome in experiment [20] was inactive.

As to `CCCOC(=O)c1ccccc1C(=O)OCCC`, the outcome in experiment [7], in experiment [8], in experiment [9], in experiment [10], in experiment [11] and in [12] was inactive. Also, the outcome in [13], in [14], in experiment [15], in experiment [16] and in [17] was inactive.

With `CC(=O)c1cc2c(cc1C)C(C)(C)C(C)CC2(C)C` (centres undefined), the AC50 in experiment [18] is 82.1 µM (active).

Take `N#CCCCCC#N`: the result in experiment [18] and in experiment [19] was inactive.

`Oc1ccc(C2(c3ccc(O)cc3)c3ccccc3-c3ccccc32)cc1`: in [2], the AC50 was 0.151 µM (active) and the result was inactive. Besides, in experiment [3], the AC50 is 8.38 µM (active) and the outcome was inactive.

As to `O=[N+]([O-])c1ccc(Cl)cc1`, the compound was called inactive in experiment [20] and in experiment [19].

For the compound `Nc1ccccc1`, the result in experiment [18], in experiment [5], in experiment [6], in experiment [20] and in experiment [19] was inactive. Moreover, the half-maximal activity concentration (AC50) in [4] was 0.759 µM (active).
